Values joined by “and” are separate entries in the source; they are usually repeats but may differ in a detail not shown here. Equal entries are not always repeated. Compounds without any hit were thinned out: in the full panel of roughly 83,000, 20% have a hit.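 Single-concentration screen, 48 h exposure, 96-well plates. Endpoint: percent growth. Below 10 = active.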 Active and inactive are the calls of the source.
Tests used:
Experiment in all cases: NCI-60 one-dose screen, 48 h (100 = growth as untreated, 0 = no growth, -100 = all killed)
Conditions in all cases: 10 µM unless noted
T-47D breast = system: T-47D breast
BT-549 breast = system: BT-549 breast
MDA-MB-435 melanoma = system: MDA-MB-435 melanoma
SW-620 colon = system: SW-620 colon
MCF7 breast = system: MCF7 breast
HCT-116 colon = system: HCT-116 colon
HCC-2998 colon = system: HCC-2998 colon
KM12 colon = system: KM12 colon

Measured: growth

Cc1ccc2cccc(OC(=O)Nc3cccc(C(F)(F)F)c3)c2n1
inactive: T-47D breast 47.1% | BT-549 breast 108% | MDA-MB-435 melanoma 91.3% | SW-620 colon 58% | MCF7 breast 72.2% | HCT-116 colon 38% | HCC-2998 colon 87.6% | KM12 colon 44.5%

COc1ccc2c(c1)c(CC(=O)O)c(C)n2C(=O)c1ccc(Cl)cc1
inactive: T-47D breast 107% | BT-549 breast 66.9% | MDA-MB-435 melanoma 96.8% | SW-620 colon 98.8% | MCF7 breast 83.7% | HCT-116 colon 95.2% | HCC-2998 colon 108% | KM12 colon 99.2%

Cc1cc(C(=C2C=CC(=Nc3ccccc3)C=C2)c2ccc(Nc3ccccc3)cc2)ccc1N
active: T-47D breast -50.1% | BT-549 breast -88.9% | MDA-MB-435 melanoma -68% | SW-620 colon -70.4% | MCF7 breast -44.3% | HCT-116 colon 0.559% | HCC-2998 colon -90.7% | KM12 colon -89.2%

O=[N+]([O-])c1ccc(C(Br)c2ccc([N+](=O)[O-])cc2)cc1
inactive: T-47D breast 83.8% | BT-549 breast 77.3% | MDA-MB-435 melanoma 64.8% | SW-620 colon 11.1% | MCF7 breast 70.8% | HCT-116 colon 21.3% | HCC-2998 colon 90.4% | KM12 colon 60.3%

Cc1ccccc1NC(=O)Cc1csc2[n+]1C(=O)/C(=C/c1ccc([N+](=O)[O-])cc1)S2
inactive: T-47D breast 84.2% | BT-549 breast 88.9% | MDA-MB-435 melanoma 97.5% | SW-620 colon 107% | MCF7 breast 92.7% | HCT-116 colon 84.4% | HCC-2998 colon 82.2% | KM12 colon 98.4%

O=C(Nc1ccc(Cl)c(Cl)c1)OCc1ccco1
inactive: T-47D breast 38.4% | BT-549 breast 31.6% | SW-620 colon 40.4% | MCF7 breast 14.8% | HCT-116 colon 26.6% | HCC-2998 colon 56.4%
active: MDA-MB-435 melanoma 0.451% | KM12 colon 8.03%

c1csc(-c2[nH]nc3c2CCc2ccccc2-3)c1
inactive: BT-549 breast 98.5% | MDA-MB-435 melanoma 104% | SW-620 colon 106% | HCT-116 colon 99.1% | HCC-2998 colon 43.6% | KM12 colon 23.5%
active: T-47D breast -61.7% | MCF7 breast 5.26%

O=C(O)c1cccc2cccc(-c3c4ccc(=O)c(O)c-4oc4c(O)c(O)ccc34)c12
inactive: T-47D breast 98.9% | BT-549 breast 93.8% | MDA-MB-435 melanoma 100% | SW-620 colon 97.3% | MCF7 breast 101% | HCT-116 colon 91.2% | HCC-2998 colon 96.2% | KM12 colon 96%

O=C1/C(=C/c2ccccc2)CCC/C1=C\c1ccccc1
inactive: T-47D breast 82% | BT-549 breast 80.5% | MDA-MB-435 melanoma 13.2% | SW-620 colon 22% | MCF7 breast 30.7% | HCC-2998 colon 81.4% | KM12 colon 10.1%
active: HCT-116 colon -79%

CC(/C=N/NC(N)=S)Cc1ccc(C(C)C)cc1 (centres undefined)
inactive: T-47D breast 16.6% | BT-549 breast 64.1% | MDA-MB-435 melanoma 49.2% | SW-620 colon 63.5% | MCF7 breast 49.9% | HCT-116 colon 51.4% | HCC-2998 colon 51.9% | KM12 colon 89.5%

CC1(O)CCCCCC1
inactive: T-47D breast 97% | BT-549 breast 96.1% | MDA-MB-435 melanoma 103% | SW-620 colon 100% | MCF7 breast 96.8% | HCT-116 colon 99.4% | HCC-2998 colon 98.8% | KM12 colon 106%

CC(=O)C1Cc2ccccc2C1=O (centres undefined)
inactive: T-47D breast 101% | BT-549 breast 91.3% | MDA-MB-435 melanoma 103% | SW-620 colon 101% | MCF7 breast 95.4% | HCT-116 colon 103% | HCC-2998 colon 108% | KM12 colon 102%

CCOC(=O)/C(=C\c1ccc2ccccc2c1)P(=O)(OCC)OCC
active: SW-620 colon 2.35% | HCT-116 colon 4.87%
inactive: T-47D breast 32.4% | BT-549 breast 39.8% | MDA-MB-435 melanoma 24% | MCF7 breast 15.3% | HCC-2998 colon 13.6% | KM12 colon 39.2%

CCCCCCCCCCCC[n+]1ccc(CCCCCCCCC)cc1
active: T-47D breast -62.3% | BT-549 breast -27.3% | MDA-MB-435 melanoma -85.5% | SW-620 colon -67% | MCF7 breast -5.44% | HCT-116 colon -91% | HCC-2998 colon -79.5% | KM12 colon -74.4%

CCN(CC)CCNC(Cc1ccccc1)c1ccc(OCc2ccccc2)cc1 (centres undefined)
inactive: T-47D breast 68.5% | BT-549 breast 76.8% | MDA-MB-435 melanoma 26.7% | SW-620 colon 77.2% | MCF7 breast 78.2% | HCT-116 colon 49.9% | HCC-2998 colon 45.4% | KM12 colon 80.7%

CC1=CC(=NC(=O)CBr)C=C/C1=N\S(=O)(=O)c1ccccc1
inactive: T-47D breast 12.3% | BT-549 breast 65.6% | MDA-MB-435 melanoma 43.4% | SW-620 colon 17% | MCF7 breast 16.3% | HCT-116 colon 22.8% | HCC-2998 colon 110% | KM12 colon 106%

Cc1cc(C(=O)c2ccc(Cl)cc2)ccc1O
inactive: T-47D breast 97% | BT-549 breast 94.7% | MDA-MB-435 melanoma 95.6% | SW-620 colon 98% | MCF7 breast 108% | HCT-116 colon 84.8% | HCC-2998 colon 102% | KM12 colon 103%

CN(C)c1ccc2cc3c(cc2c1)Oc1ccccc1N3.[Cl][Zn][Cl]
active: T-47D breast -18.9% | MDA-MB-435 melanoma 6.73% | MCF7 breast 3.32% | HCT-116 colon 8.67%
inactive: BT-549 breast 105% | SW-620 colon 11.8% | HCC-2998 colon 103% | KM12 colon 79.6%

OC(Cc1cc(CC(O)(C(F)(F)F)C(F)(F)F)nc(CC(O)(C(F)(F)F)C(F)(F)F)c1)(C(F)(F)F)C(F)(F)F
inactive: BT-549 breast 11.3% | SW-620 colon 14.6% | HCC-2998 colon 23.9%
active: T-47D breast -1.31% | MDA-MB-435 melanoma 0.574% | MCF7 breast 4.14% | HCT-116 colon 3.99% | KM12 colon 1.25%

OC(c1cc(-c2ccc(C(F)(F)F)cc2)nc(C(F)(F)F)c1)C1CCCCN1 (centres undefined)
inactive: BT-549 breast 52.1% and 93.5% and 85.3%
active: T-47D breast -69.2% and -89.5% and -17.2% | MDA-MB-435 melanoma -63% and -91.8% and 6.26% | SW-620 colon -80.4% and -84.6% and -55.6% | MCF7 breast -88% and -86.5% and -59.3% | HCT-116 colon -82% and -96.2% and 3.87% | HCC-2998 colon -66.8% and -95% and -74.6% | KM12 colon -80.1% and -85.2% and -62.3%

NC(=S)Nc1ccc2c(c1)Cc1ccccc1-2
inactive: T-47D breast 81.9% | BT-549 breast 79.4% | MDA-MB-435 melanoma 110% | SW-620 colon 94.7% | MCF7 breast 70.1% | HCT-116 colon 94.8% | HCC-2998 colon 97.6% | KM12 colon 95.1%

CC12CCC(O)CC1=CCC1C2CCC2(C)C3=NN=CC3CC12 (centres undefined)
inactive: T-47D breast 110% | BT-549 breast 124% | MDA-MB-435 melanoma 53% | SW-620 colon 103% | MCF7 breast 107% | HCT-116 colon 108% | HCC-2998 colon 107% | KM12 colon 94.3%

CCCCCCCCCCCC[n+]1ccccc1 (tested in a mixture with another compound)
inactive: T-47D breast 14.4%
active: BT-549 breast -57.6% | MDA-MB-435 melanoma -74% | SW-620 colon 0.841% | MCF7 breast 2.79% | HCT-116 colon -9.07% | HCC-2998 colon -47.7% | KM12 colon -95.7%

S=C1SCN(Cc2cccs2)CN1Cc1cccs1
inactive: T-47D breast 56.5% | BT-549 breast 98.5% | MDA-MB-435 melanoma 93.3% | SW-620 colon 82.4% | MCF7 breast 43.9% | HCT-116 colon 99.4% | HCC-2998 colon 116% | KM12 colon 91.2%

Nc1ccc(Oc2ccccc2)c(Cl)c1
inactive: T-47D breast 86.6% | BT-549 breast 97.6% | MDA-MB-435 melanoma 93.6% | SW-620 colon 107% | MCF7 breast 95.6% | HCT-116 colon 79.3% | HCC-2998 colon 113% | KM12 colon 104%

Oc1ccc2c(c1)CCc1ccccc1-2
inactive: T-47D breast 86.3% | BT-549 breast 106% | MDA-MB-435 melanoma 96.6% | SW-620 colon 103% | MCF7 breast 103% | HCT-116 colon 97.7% | HCC-2998 colon 102% | KM12 colon 113%

C(=N\Nc1ccc2ccccc2n1)/c1ccccn1
inactive: T-47D breast 18.9% | BT-549 breast 43.9% | MDA-MB-435 melanoma 37.5% | SW-620 colon 23.5% | MCF7 breast 15.9% | HCT-116 colon 18.4% | HCC-2998 colon 17.1% | KM12 colon 29.1%

OCCOSCCO
inactive: T-47D breast 110% | BT-549 breast 110% | MDA-MB-435 melanoma 109% | SW-620 colon 105% | MCF7 breast 97.7% | HCT-116 colon 102% | HCC-2998 colon 111% | KM12 colon 112%

CCCCCCCCCCCCCCCC[N+]1(C)CCCC1c1cccnc1 (centres undefined)
inactive: T-47D breast 45.2% | MDA-MB-435 melanoma 63.9% | SW-620 colon 53.2% | MCF7 breast 41% | HCT-116 colon 35% | HCC-2998 colon 19.8% | KM12 colon 41.7%
active: BT-549 breast -6.27%

NNc1ccc(Cl)cc1Cl
inactive: T-47D breast 52% | BT-549 breast 88.7% | MDA-MB-435 melanoma 96.6% | SW-620 colon 53.7% | MCF7 breast 74.8% | HCT-116 colon 87.1% | HCC-2998 colon 93.9% | KM12 colon 51.3%

C/C(=N/NC(N)=S)c1ccc(C)cc1
active: HCT-116 colon 8.6%
inactive: T-47D breast 22% | BT-549 breast 105% | MDA-MB-435 melanoma 96.1% | SW-620 colon 75.3% | MCF7 breast 25.6% | HCC-2998 colon 110% | KM12 colon 104%

CN(C)CCN(C)CC(C)(C)C(=O)/C=C/c1ccc(Cl)c(Cl)c1
active: T-47D breast -56.7% [100 µM] | BT-549 breast -96% [100 µM] | MDA-MB-435 melanoma -96.5% [100 µM] | SW-620 colon -81.1% [100 µM] | MCF7 breast -66.4% [100 µM] | HCT-116 colon -93.4% [100 µM] | HCC-2998 colon -90.4% [100 µM] | KM12 colon -93.4% [100 µM]

Cc1oc2c(C)c3oc(=O)cc(C)c3cc2c1CCl
inactive: T-47D breast 53.9% | BT-549 breast 68.8% | MDA-MB-435 melanoma 63.4% | SW-620 colon 76.7% | MCF7 breast 49% | HCT-116 colon 71.1% | HCC-2998 colon 98.8% | KM12 colon 90.1%

— PubChem BioAssay (NCI)
